Laboratory results published in PubChem BioAssay (NCI).
“And” between values parts separate entries of the source, which are not always exact repeats. Equal values may be shown once. About 83,000 compounds went through this panel and 20% of them were active in at least one assay; those are over-represented in the sample as a whole.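 Activity criterion: percent growth below 10, measured after cells in 96-well plates were exposed to a single compound concentration for 48 hours.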 The source made the active and inactive calls.

Experiments:
Assay in all cases: NCI-60 one-dose screen, 48 h (100 = growth as untreated, 0 = no growth, -100 = all killed)
Conditions in all cases: 10 µM unless noted
[1] = system: UACC-62 melanoma
[2] = system: SNB-75 CNS
[3] = system: SNB-19 CNS
[4] = system: U251 CNS
[5] = system: PC-3 prostate
[6] = system: SK-MEL-5 melanoma
[7] = system: LOX IMVI melanoma
[8] = system: SK-MEL-28 melanoma
[9] = system: HT29 colon

SMILES	growth [1]	growth [2]	growth [3]	growth [4]	growth [5]	growth [6]	growth [7]	growth [8]	growth [9]
CCOC(=O)c1c(SC)nc(-c2ccc(Cl)cc2)sc1=N	5.48% [100 µM] (active) and 7.26% [100 µM] (active)								
C[C@]12C[C@H](c3ccoc3)OC(=O)[C@H]1CC[C@@]1(C)[C@@H]2[C@H]2C=C[C@]1(O)C(=O)O2	92.5% (inactive)	78.3% (inactive)	102% (inactive)	97.8% (inactive)	74.8% (inactive)	106% (inactive)	106% (inactive)	109% (inactive)	
CCCCOCCOP(=O)(OCCOCCCC)OCCOCCCC	93.7% (inactive)	103% (inactive)		106% (inactive)	103% (inactive)	99.1% (inactive)	91.7% (inactive)	117% (inactive)	104% (inactive)
CCC(=O)C(CC(C)[N+](C)(C)C)(c1ccccc1)c1ccccc1 (stereo not drawn)	101% (inactive)	93.8% (inactive)	96.8% (inactive)	97.9% (inactive)	103% (inactive)	97.2% (inactive)	96.7% (inactive)	106% (inactive)	108% (inactive)
C/C(=C(\c1ccc(OCCN2CCOCC2)cc1)c1ccc(OC(=O)Cc2ccccc2)cc1)c1ccc(Cl)cc1	85.4% (inactive)	95.7% (inactive)	96.3% (inactive)	99.2% (inactive)	68.2% (inactive)	86.6% (inactive)	98.6% (inactive)	103% (inactive)	77.1% (inactive)
C=CCOC(=O)C(Br)CC (stereo not drawn)	98.8% (inactive)	97.1% (inactive)	109% (inactive)	101% (inactive)	95% (inactive)	99.3% (inactive)	95.8% (inactive)	110% (inactive)	110% (inactive)
CCC1(CCSC#N)C(=O)NC(=O)NC1=O	104% (inactive)	97.1% (inactive)		93.9% (inactive)	92.5% (inactive)	100% (inactive)	101% (inactive)	110% (inactive)	100% (inactive)
C=C1C(=O)OC2/C=C(\C)CC/C=C(/C)CC(OC(=O)/C(=C/CO)CO)C12 (stereo not drawn)	-89.6% [100 µM] (active) and -100% [100 µM] (active)								
